Screening data as filed in PubChem.
Peg3 prom inh = Peg3 promoter activity inhibition; HeLa PEG-Prom luciferase reporter, luminescence, overnight; inhibition, % at 20 µM; 360,000 tested, 1.7% active;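 active = inhibition of at least 50% at 20 µM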
MITF TRPM1 inh = inhibitors of MITF-driven TRPM1 promoter in melanoma cells | SK-MEL-5 TRPM1 promoter luciferase, 24 h | inhibition, % at 12.5 µM | 330,000 tested, 0.83% active | AID 488899;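 active = mean inhibition across replicates of 60% or more, whatever share of single replicates reaches that level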
KKLEB tox = CF airway cell cytotoxicity counter-screen; KKLEB CF airway cells viability, ATPlite luminescence, overnight; stronger effect = lower value; cells stimulated with P. aeruginosa culture filtrate; activity change (cytotoxicity), % at 5 µM; 360,000 tested, 0.36% active;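 active = corrected activity change at or below -50% at 5 µM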
ABHD5 PLIN5 PPI = blocks binding of human ABHD5 to perilipin-5; 360,000 tested, 0.78% active; Q00G26+Q8WTS1; Split G. princeps luciferase complementation, luminescence, 4 h; inhibition, % at 4 µM;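 active = inhibition above the mean inhibition across every tested compound plus 3 SD, cut at about 22% in these data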;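 also: 0% = DMSO only wells and the 100% control is not disclosed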
CF NFkB inh = inhibitors of cystic fibrosis induced NF-kB; KKLEB NF-kB-GFP reporter, PAF-induced, GFP fluorescence overnight; inhibition, % at 5 µM; 360,000 tested, 0.86% active; AID 588850;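 active = at least 50% inhibition at 5 µM, scaled per plate between neutral and stimulator controls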;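 also: PAF is a Pseudomonas aeruginosa culture filtrate used as stimulus; plate controls were PAF-stimulated DMSO wells for no effect and unstimulated DMSO wells for full effect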
HIF-2a block = inhibitors of HIF-2a. 360,000 tested, 0.72% active. 786-0 RCC cells HIF-2a reporter, luciferase luminescence, overnight. inhibition, % at 18.8 µM;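 active = inhibition of the luminescence signal of 40% or more relative to plate controls, in a single-dose primary screen at 18.75 µM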
CF NFkB inh conf = CF NF-kB inhibition confirmation, single concentration. KKLEB CF airway cells, PAF-induced NF-kB-GFP fluorescence, overnight. AID 602472. 1,300 tested, 64% active. shares compounds with CF NFkB inh. inhibition, % at 5 µM; in the data active = inhibition above about 40%;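 also: stimulus PAF is a Pseudomonas aeruginosa filtrate and not platelet activating factor; plate controls were DMSO wells with stimulus for no effect and unstimulated DMSO wells for full effect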
The depositor's hits bear a star; nt = no result shown. A selection: hits, their analogues and other compounds. The true share with any hit is near 3.1%.

SMILES | Peg3 prom inh | MITF TRPM1 inh | KKLEB tox | ABHD5 PLIN5 PPI | CF NFkB inh | HIF-2a block | CF NFkB inh conf
c1ccc2c(c1)oc1c(N3CCOCC3)ncnc12 | -96 | -8 | 14 | 0 | -19 | -105 | nt
C[C@@H](CN1C2=NC[C@H](C)N2C[C@H]1Cc1ccc(O)cc1)NC(=O)CCC1CCCCC1 | 2 | -7 | 9 | -13 | -17 | 9 | nt
O=C(O)CCc1ccc(-c2cccs2)n1Cc1ccco1 | -7 | -6 | 20 | 18 | -13 | 9 | nt
Cc1oc(-c2ccc(Cl)cc2)nc1CS(=O)CC(=O)NCc1ccccc1 (stereo not given) | 6 | 6 | 12 | 4 | -10 | 0 | nt
O=C1NC(=O)C(=Cc2ccc(Cl)cc2Cl)S1 | -148 | -24 | 7 | -7 | 54* | -223 | 37
CN(C)c1ccnc(Nc2ccccc2)c1C#N | 8 | 11 | 6 | 0 | 0 | 4 | nt
Cn1nc(C(=O)Nc2ccc3c(c2)OCCO3)cc1C(=O)O | 43 | -3 | 4 | -5 | 6 | 31 | nt
c1ccc(CNc2ncnc3scc(-c4cccs4)c23)nc1 | 30 | 28 | -6 | 0 | 52* | 30 | 35
COc1ccc(NC(=O)Nc2cccc(F)c2)c(OC)c1 | -143 | -35 | -2 | 1 | -1 | -155 | nt
CCN(CC)C(=O)C1=C(C)N(CCC2=CCCCC2)C(=O)C(CC(=O)NCCc2ccccn2)C1 (stereo not given) | -12 | nt | -13 | -8 | 25 | -18 | nt
COc1cc2c(Cc3ccccc3)cncc2cc1O | 10 | -1 | 3 | 13 | 53* | 13 | 66*
C=C1CCC2C(C)(C)[C@H](O)CC[C@@]2(C)[C@@H]1COc1cc(=O)oc2ccccc12 (stereo not given in full) | 44 | -14 | -8 | 1 | 29 | 7 | nt
COc1ccc(Cl)cc1NC(=O)CN(C)C(=O)c1cc(-c2ccncc2)nc2ccccc12 | 42 | 8 | -36 | 4 | 61* | 6 | 10
COc1ccc(-c2n[nH]c(C)c2-c2cscn2)c(O)c1 | 4 | -1 | -10 | -6 | 6 | 10 | nt
Nc1nccc(-c2ccc(-n3cnc4ccccc43)cc2)n1 | -127 | -38 | -9 | 2 | 77* | -140 | 80*
COc1ccccc1N1CCN(C(=O)c2ccc3c(Cl)c4c(nc3c2)CCCC4)CC1 | 27 | nt | -12 | 5 | 53* | -5 | -95
COc1cccc(C2Nc3ccccc3NC3=C2C(=O)CC(C)(C)C3)c1 (stereo not given) | 0 | -11 | -1 | -6 | -4 | 14 | nt
COc1ccc(NC(=O)CSc2nc(C3CC3)nc3ccccc23)cc1 | 8 | 10 | -18 | -1 | 53* | 15 | 33
COc1ccccc1-n1ccnc(SCC(=O)NCCc2ccccc2)c1=O | -12 | 4 | 7 | -33 | -18 | -15 | nt
CN1C/C(=C/c2ccncc2)C(=O)/C(=C/c2ccncc2)C1 | 6 | 8 | 7 | 1 | -2 | 18 | nt
CCCCS(=O)(=O)/C=C\C1C2C=CC(C2)C1S(=O)(=O)CCCC (stereo not given) | 12 | -8 | 0 | -2 | -9 | 12 | nt
Clc1ccccc1C1=Nn2c(nnc2-c2ccncc2)SC1 | 2 | -18 | -11 | 5 | 78* | 2 | 94*
CCCCCCCCCCCC(=O)c1c(O)cccc1O | 26 | 3 | -12 | -4 | 71* | 8 | 41*
O=C1NC(CCc2ccccc2)C(=O)N1CCOc1cccc(Br)c1 (stereo not given) | 22 | 17 | -12 | 0 | 19 | 14 | nt
COc1nc(-c2ccc(C)cc2)ccc1-c1noc(-c2cccnc2)n1 | -14 | 4 | -32 | 2 | 53* | -6 | 19
SMILES | Peg3 prom inh | MITF TRPM1 inh | KKLEB tox | ABHD5 PLIN5 PPI | CF NFkB inh | HIF-2a block | CF NFkB inh conf
O=c1cc(-c2ccc([N+](=O)[O-])cc2)c2ccc(O)cc2o1 | 49 | -7 | 14 | 1 | 53* | 11 | 25
Cc1cc(C)nc(NS(=O)(=O)c2ccc(NC(=O)CN3C(=O)C4CC=CCC4C3=O)cc2)n1 (stereo not given) | 0 | 3 | 0 | 0 | 9 | 10 | nt
COc1ccc(-c2oc3ccc(-c4ccc(OC)nc4)cc3c2C#CC2(O)CCCCC2)cc1 | 2 | 3 | -37 | -14 | 64* | -2 | 54*
CC12CC3CC(C)(C1)CC(C(=O)NNC(=O)c1ccncc1)(C3)C2 | 18 | 1 | 12 | -2 | -2 | 21 | nt
CC(C)(C)c1cc(CSC(=S)NC2CCS(=O)(=O)C2)c(Br)c(C(C)(C)C)c1 (stereo not given) | 18 | 13 | 1 | -2 | 38 | 19 | nt
COc1ccc(-c2oc3ccc(-c4ccc5c(c4)OCO5)cc3c2C#CC2(O)CCCCC2)cc1 | 10 | 11 | -37 | -7 | 61* | -4 | 53*
CC(C)C[C@@H](CN1CCCC1CN1C(=S)NC[C@@H]1Cc1ccc(O)cc1)N1C[C@H](Cc2ccc(O)cc2)N(CC2CCCCC2)C1=S (stereo not given in full) | 93* | 23 | -18 | -10 | 59* | -38 | 60*
CC(=O)Nc1ccc(C(=O)OCC(=O)N(Cc2ccccc2)C(C)(C)C)cc1 | 6 | 1 | -2 | 2 | -2 | 18 | nt
CC1CCCCN1c1ncnc(N)c1[N+](=O)[O-] (stereo not given) | 9 | -8 | 0 | 1 | 74* | 14 | 64*
Cc1nc2ccc(N)cc2c(=O)n1Cc1ccc(Cl)cc1 | -58 | -15 | -2 | 3 | 11 | -64 | nt
CCOc1ccccc1NC(=O)/C(C#N)=C/c1c(C)nn(-c2ccc(F)cc2)c1Cl | 24 | -5 | -18 | 2 | 24 | 21 | nt
O=C(NNc1c(F)c(F)cc(F)c1F)c1ccc(Cl)nc1 | 3 | 3 | -3 | 4 | 3 | 4 | nt
C=CCSc1nc2ccccc2n1C(=O)/C=C/c1ccc(OC)c(OC)c1 | 104* | 38 | -42 | 9 | 92* | -35 | 103*
COCCCN=C1NN=C(c2cc(C)n(Cc3ccccc3Cl)c2C)CS1 | -202 | -16 | -14 | -2 | 54* | -76 | 60*
CS(=O)(=O)c1ccc(C(=O)OCC(=O)Nc2cccnc2Cl)cc1[N+](=O)[O-] | 24 | 27 | -31 | 11 | 90* | -1 | 40
Cc1ccc(-n2cc(CNCCc3cscn3)c(-c3ccc(F)cc3)n2)cc1 | -23 | 46 | -6 | 4 | -2 | -136 | nt
CSc1cccc(NC(=S)NC(=O)c2cccnc2)c1 | -1 | 9 | -4 | 1 | 3 | -67 | nt
